# Only some compounds are listed: those with a hit (about 0.87% of all), similar ones and a draw of the others.
# RECQ1 helicase = inhibitors of human RECQ1 DNA helicase; P46063; RECQ1 DNA unwinding, red fluorescence kinetic read; Potency, µM (series often up to 57.3 µM), inactives show at the top dose activity, negative = inhibition, actives largely listed as inhibitors; 240,000 compounds, 0.54% hits; AID 2549;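 further: plate controls were vehicle for no effect and no enzyme for full effect; nearly all actives have a fitted effect of over 30% in size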
#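 50 nM RECQ1T1 preincubated 15 min with compound in Tris pH 8.0 buffer with MgCl2, DTT, Tween-20 and 2.5 ug/ml poly(dI-dC); started with 200 nM TAMRA/BHQ-2 forked duplex and 2 mM ATP. Unwinding read as fluorescence (525/598 nm), two reads 2 h apart.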
# FEN1 inh = blocks human flap endonuclease 1. Recombinant FEN1 flap cleavage, fluorescence, 15 min. Potency, µM (highest dose often 114 µM), without a hit: at the top dose activity change, negative = inhibition, actives largely listed as inhibitors. AID 588795. 390,000 compounds, 0.35% hits; further: nearly all actives have a fitted effect of over 65% in size
# Target sequence (P39748 whole entry, looked up): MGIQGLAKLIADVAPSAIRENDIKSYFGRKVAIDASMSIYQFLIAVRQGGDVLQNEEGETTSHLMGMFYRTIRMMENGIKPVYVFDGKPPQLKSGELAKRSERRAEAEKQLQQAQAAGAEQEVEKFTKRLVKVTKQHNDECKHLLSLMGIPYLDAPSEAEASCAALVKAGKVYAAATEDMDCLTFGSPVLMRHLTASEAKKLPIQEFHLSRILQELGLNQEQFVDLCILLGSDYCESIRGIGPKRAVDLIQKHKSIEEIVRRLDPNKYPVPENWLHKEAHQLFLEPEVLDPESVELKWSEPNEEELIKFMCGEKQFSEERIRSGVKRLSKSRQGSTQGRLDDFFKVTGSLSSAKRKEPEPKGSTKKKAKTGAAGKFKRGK
#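 FEN1 at 10 nM preincubated with compounds 15 min at room temperature, then flap DNA substrate added at 50 nM final. Signal read at 0 and 15 min; concentration-response fitted with four-parameter Hill equation.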
# WRN inhibitor = blocks human WRN helicase | Q14191 | WRN helicase unwinding, fluorescent forked duplex, kinetic | 360,000 compounds, 0.46% hits | Potency, µM (top dose mostly 114 µM), without a hit: at the top dose activity change, negative = inhibition, actives largely listed as inhibitors; further: nearly all actives have a fitted effect of over 55% in size
#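 Kinetic fluorescence helicase assay: unwinding of a quenched forked DNA duplex (100 nM final) with 2 mM ATP final raises red fluorescence (525/598 nm). Compounds sat 15 min at room temperature with 20 nM WRN beforehand.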
# APEX1 inh = APE1 (human) endonuclease inhibition. 350,000 compounds, 0.35% hits. Potency, µM (highest dose often 65.8 µM), inactives show at the highest dose activity change, negative = inhibition, hits mostly inhibitors. AID 2517. P27695. recombinant APE1, TAMRA/BHQ-2 abasic DNA cleavage fluorescence;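 further: plate controls were vehicle for no effect and reference inhibitor for full effect; nearly all actives have a fitted effect of over 55% in size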
# Target sequence (P27695 whole entry, looked up): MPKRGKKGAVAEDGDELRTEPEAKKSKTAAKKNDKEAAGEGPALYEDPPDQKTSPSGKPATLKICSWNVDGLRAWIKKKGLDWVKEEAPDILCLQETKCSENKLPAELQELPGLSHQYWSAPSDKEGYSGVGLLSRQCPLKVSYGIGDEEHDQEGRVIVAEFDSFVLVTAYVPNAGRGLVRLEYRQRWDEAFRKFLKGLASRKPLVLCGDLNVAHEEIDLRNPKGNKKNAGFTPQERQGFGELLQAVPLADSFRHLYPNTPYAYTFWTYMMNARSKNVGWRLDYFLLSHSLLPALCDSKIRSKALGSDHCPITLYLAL
#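 Endonuclease cleavage of a quenched abasic-site DNA duplex (50 nM) by APE1 (0.75 nM) was tracked by TAMRA dequenching. Compounds were preincubated with enzyme 15 min at room temperature; data normalized to buffer-only and DMSO wells plus NSC13755 control.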
# BLM helicase inh = Bloom syndrome helicase (human) inhibition; Potency, µM (highest dose often 56.1 µM), without a hit: at the highest dose activity change, negative = inhibition, hits mostly inhibitors; 350,000 compounds, 0.2% hits; recombinant BLM DNA unwinding, fluorescence dequenching; P54132;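 further: plate controls were vehicle for no effect and no enzyme for full effect; nearly all actives have a fitted effect of over 35% in size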
# * marks the source's active call; other numbers are inactive results; i = inactive; u = inconclusive; x = not tested or not shown; [ ] = dose if it differs, or a comment. The call rests on the fitted dose curve; in most records, active means well fitted curve in the direction sought with a large enough effect; inconclusive means small, poorly fitted or top-dose-only effect, or another doubt; inactive means no such curve, though single readings can be large; an effect the other way counts as inactive or inconclusive. Unless noted, on the % scale 0 is the no-effect control and ±100 the full control effect; potency means the concentration at half of the fitted maximal effect.
SMILES,RECQ1 helicase,FEN1 inh,WRN inhibitor,APEX1 inh,BLM helicase inh
Cc1ccc(S(=O)(=O)CCC(=O)c2cccc([N+](=O)[O-])c2)cc1,x,-25.4%,14.1µM*,-7.8%,-0.6%
COc1ccc(N2C(=O)c3ccccc3C2O)cc1 (centres undefined),x,7.1%,15.3%,16.3%,-6.2%
O=[N+]([O-])c1ccc(/C=N/Nc2nc(N3CCCCC3)nc(N3CCCCC3)n2)cc1,i,16.0%,-1.4%,16.5%,4.0%
O=C(COC(=O)/C=C/c1ccc(F)cc1)NCc1ccco1,-1.1%,-9.1%,-2.1%[57.1 µM],u,0.2%
O=C(N/N=C/c1ccccc1Cl)c1[nH]c2ccc(Br)cc2c1-c1ccccc1,-2.6%,u,25.1µM*,1.7%,-2.5%
CCN1CCN(Cc2c(O)ccc3c2O/C(=C\c2ccccc2)C3=O)CC1,-3.9%,-4.2%,-11.2%,-7.5%,-4.6%
COc1ccccc1NS(=O)(=O)c1cc(NC(=O)CNC(=O)c2ccc(C)s2)ccc1Cl,-4.6%,44.7µM*,56.2µM*,u,-9.4%
CCOC(=O)NNc1ccc2nonc2c1[N+](=O)[O-],u,39.8µM*,50.1µM*,u,-26.4%
CN(C)c1ccc(CNC(=O)C2CCCN(S(=O)(=O)c3ccc4c(c3)CCCC(=O)N4)C2)cc1 (centres undefined),x,15.2%,x,x,-0.1%
CCOc1ccc(Nc2sc(C(=O)c3ccc4c(c3)OCO4)c(N)c2S(=O)(=O)c2ccc(C)cc2)cc1,x,-3.8%,x,x,-5.5%
Cc1c(N2C(=O)c3ccc4c5c(ccc(c35)C2=O)CC4)c(=O)n(-c2ccccc2)n1C,11.2µM*,50.1µM*,u,u,14.1µM*
Cc1cc([N+](C)(C)C)cc(C)c1/C=C/c1ccnc2ccccc12,x,22.4µM*,x,x,x
O=C1S/C(=C\C=C\c2ccco2)C(=O)N1c1ccc(O)cc1,4.2%,-14.1%,u,8.8%,25.1µM*
O=C(/C=C/C#Cc1cccc(NS(=O)(=O)c2ccccc2)c1)NO,-13.0%,x,x,-1.8%,6.1%
O=[N+]([O-])c1c(NCCO)cc(N2CCCCCC2)c2nonc12,x,-16.3%,6.1%,11.6%,-4.2%
COc1ccc(CN(Cc2ccco2)C(=O)COc2ccccc2OC)cc1,x,-13.3%,x,x,-0.9%
CC(=O)Nc1ccc(N2C(=O)c3cccc4c(O)ccc(c34)C2=O)cc1,x,u,50.1µM*,u,u
O=C(O)c1ccc(Cl)c2c1C1C=CCC1C(c1ccccn1)N2 (centres undefined),-9.5%,x,x,25.1µM*,2.5%
CCCCCOC(=O)CCN1C(=O)/C(=C2\SC(=S)N(CCC(=O)OCCCCC)C2=O)SC1=S,1.58µM*,-2.0%,u,-0.4%,-0.2%
CCc1ccc2nc(N=C(N)N)nc(C)c2c1,4.7%,u,78.5%,6.6%,66.0%
CCCCN(C)CCNC(=O)c1ccc(Cn2c(=O)[nH]c3cc(OC)c(OC)cc3c2=O)cc1,x,-22.8%,x,x,0.7%
O=c1[nH][nH]c(=S)n1C1CCCCC1,9.6%,u,56.2µM*,-12.9%,1.9%
O=C(Cn1sc2ccccc2c1=O)NC12CC3CC(CC(C3)C1)C2,-12.2%,-2.0%,39.8µM*,2.7%,0.4%
O=C1c2ccccc2NC(c2ccc(-c3ccc(-c4ccccc4)cc3)o2)N1O (centres undefined),x,x,x,15.1%,x
CC(=O)C1=C(O)C(=O)N(Cc2ccccc2)C1c1ccc(N(C)C)cc1 (centres undefined),x,17.8µM*,-1.4%[11.6 µM],-3.7%,0.1%
SMILES,RECQ1 helicase,FEN1 inh,WRN inhibitor,APEX1 inh,BLM helicase inh
O=C(CSc1nc2nn(-c3ccccc3)c(=O)c-2c2n1CCCCC2)c1ccc(O)c(O)c1,x,u,2.82µM*,u,x
CC(=O)Nc1cc(OC(C)=O)c2nonc2c1OC(C)=O,5.01µM*,-1.5%,-10.7%,u,1.58µM*
CCC1CCc2c(sc(NC(=O)C3c4ccccc4Oc4ccccc43)c2C(=O)OC)C1 (centres undefined),x,-15.7%,x,x,-8.7%
C[C@@H]1NC(=O)c2cc([N+](=O)[O-])cc(I)c2OCC[C@@H](C(N)=O)NC(=O)[C@H](CCCCN)NC1=O,i,8.8%,6.5%,1.0%,-8.6%
CCCOc1ccc(N)cc1N,-1.4%,u,56.2µM*,-10.0%,-25.0%
O=C(CSc1nnc2ccccn12)NC(=O)c1ccccc1Cl,x,18.1%,-20.4%,13.4µM*,x
Cc1ccccc1C(=O)N1CCN(CCc2ccccn2)CC1,x,0.6%,x,x,-0.1%
C=Cc1ccc(S(=O)(=O)O)cc1,-16.8%,x,x,14.1µM*,-4.1%
CCc1noc(-c2ccc(NC(C)c3ccccc3)c([N+](=O)[O-])c2)n1 (centres undefined),x,-2.1%,x,x,-8.5%
O=c1c2c([nH]c3ccccc13)C(=C1CCCC1)CC2,u,-6.9%,50.1µM*,u,u
C=C1NN(C(C)C(=O)O)C(=O)N1c1ccc(OCc2ccccc2)cc1 (centres undefined),x,15.9%,x,x,x
O=C1NN(c2ccccc2)C(=O)C1=Cc1ccccc1O,x,x,1.8%,x,x
CCOC(=O)C1CCN(c2nc(-c3ccc(Br)cc3)cs2)CC1,x,x,x,56.4%,x
COc1ccc(CNC(=O)COC(=O)c2cc(-c3ccco3)nc3ccccc23)cc1,11.2µM*,x,x,20µM*,-22.7%
C[n+]1ccnc2ccccc21,x,9.9%,x,x,x
COc1cccc(OCC(O)CN2CCC(CN3C(=O)c4cccc5cccc(c45)C3=O)CC2)c1 (centres undefined),19.5%,28.2µM*,56.5%,u,100.8%
COc1cc(/C=N/Nc2nc3ccccc3s2)cc([N+](=O)[O-])c1O,7.3%,44.7µM*,u,7.5%,u
CC(C)c1onc(C(=O)Nc2sc3c(c2C#N)CCC3)c1[N+](=O)[O-],39.8µM*,-0.3%,-7.2%,u,-14.9%
Cc1ccc(-n2nc(-c3cccnc3)cc2C(=O)N2CCOCC2)c(C)c1,i,-11.1%,1.5%,-4.4%,-3.2%
CCn1cc(C(=O)NCCc2ccc(OC)c(OC)c2)c(=O)c2cc(S(=O)(=O)N3CCc4ccccc4C3)ccc21,x,-10.9%,x,x,-6.7%
C/C=C\C=C/C(=O)Nc1cccc(C2=NOC3(C2)C[C@@H](C(N)=O)N(C(=O)/C=C/CC)C3)c1 (some centres undefined),i,-14.3%,u,-1.5%,-6.2%
CN(CCO)c1nc(N)c(C#N)c(CC#N)c1C#N,-10.8%,2.1%,-20.7%,-0.5%,-9.0%
Cc1c2cnn(CC(=O)NCCc3ccccc3)c(=O)c2c(C)n1Cc1ccccc1,x,-19.0%,x,x,1.1%
O=C(Nc1ccccc1)c1ccc2nc(-c3ccco3)c(-c3ccco3)nc2c1,0.9%,u,39.8µM*,2.1%,31.6µM*
